From PubChem
A selection: hits, their analogues and other compounds. The true share with any hit is near 8%.
MCF10A rerep – DNA re-replication induction in MCF 10a cells; MCF 10A DNA re-replication, Hoechst nuclear intensity, 48 h; AID 624296; Potency, µM (doses to about 46.1 µM), most hits filed as activators; 350,000 compounds, 2.9% hits; note: nearly all actives have a fitted effect of over 50% in size
HT1080NT lethal – kills 2HG-producing HT-1080-NT fibrosarcoma cells. HT-1080-NT fibrosarcoma viability, CellTiter-Glo ATP luminescence, 48 h. Potency, µM (highest dose often 46.1 µM), most hits filed as cytotoxic. 360,000 compounds, 1.6% hits. AID 686970;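 note: NT is the 2HG producing partner of a matched IDH1 knockdown line; nearly all actives have a fitted effect of over 55% in size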
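Viability by CellTiter-Glo luminescence after 48 h compound exposure at 37C of HT-1080-NT cells (750/well, RPMI, 5% FBS). % activity scaled between DMSO wells and medium-only wells, then curve-fitted and categorized by curve class.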
KB-V1 MDR tox – KB-V1 MDR subline cytotoxicity; KB-V1 MDR cells viability, CellTiter-Glo, 72 h; Potency, µM (titrated, usually from 46.1 µM), hits mostly cytotoxic; 400,000 compounds, 3.4% hits; AID 1347076; note: nearly all actives have a fitted effect of over 60% in size
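Drug-selected KB-V1 cells, grown in DMEM lacking phenol red with 10% FBS, receive compound titrations; after three days at 37 degrees C, surviving cell ATP is quantified by CellTiter-Glo luminescence and responses normalized and curve-fitted.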
HT1080 IDH1KD tx – toxicity to HT-1080 IDH1 knockdown cells (counter line); HT-1080 IDH1 knockdown viability, ATP luminescence, 48 h; Potency, µM (highest dose often 46.1 µM), actives largely listed as cytotoxic; 360,000 compounds, 2% hits
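CellTiter-Glo luminescence after 48 h compound exposure at 37 degrees C of IDH1-knockdown HT-1080 cells in 5% FBS RPMI. %Activity scaled between DMSO wells and cell-free media wells, with curves fitted and assigned curve classes.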
KB-3-1 cytotox – KB-3-1 parental cell cytotoxicity; Potency, µM (highest dose often 46.1 µM), actives largely listed as cytotoxic; KB-3-1 viability, CellTiter-Glo ATP luminescence, 72 h; 400,000 compounds, 1.4% hits; note: nearly all actives have a fitted effect of over 60% in size
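Here the drug-naive KB-3-1 line serves as comparator for MDR sub-line selectivity; cells received compound titrations, 72 h at 37 °C, then CellTiter-Glo readout.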
SW480 rerep – inducers of DNA re-replication in SW480 colon cancer cells; SW480 DNA re-replication, Hoechst DNA content imaging, 48 h; Potency, µM (highest dose often 46.1 µM), usual class: activators; 340,000 compounds, 1.8% hits; AID 624297; note: nearly all actives have a fitted effect of over 55% in size
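Compounds, transferred as 23 nL by pin tool, were incubated with cells for 48 hr; DNA content per nucleus was then quantified by Hoechst staining and fluorescence plate imaging.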
Numbers stand for hits; n = inactive; u = inconclusive; x = no result given; [ ] = remark or other dose. Calls come from the whole dose curve; as a rule, active = well fitted curve in the direction sought with a large enough effect; inconclusive = small, poorly fitted or top-dose-only effect, or another doubt; inactive = no such curve, though single readings can be large; an effect the other way counts as inactive or inconclusive.

SMILES | MCF10A rerep | HT1080NT lethal | KB-V1 MDR tox | HT1080 IDH1KD tx | KB-3-1 cytotox | SW480 rerep
Cc1noc(C)c1S(=O)(=O)Nc1ccc2c(c1)C(=O)N([C@H](C)CO)C[C@H](C)[C@H](CN(C)C(=O)NC(C)C)OCCCC[C@@H](C)O2 | x | n | n | n | n | x
COc1ccccc1NS(=O)(=O)c1cc([N+](=O)[O-])ccc1N/N=C/c1c[nH]c2ccccc12 | 8.2µM | u | u | u | u | u
COc1ccc2c(c1)[nH]c1c(=O)n(CC3CCCO3)cnc12 (centres undefined) | n | n | 20.6µM | n | n | n
COc1ccc(CCn2nnnc2C(c2ccc(Cl)cc2)N2CCN(C)CC2)cc1OC (centres undefined) | n | n | n | n | n | n
CC(=O)Nc1ccc2nc(CN3CCN(CC(C)C)C(CCO)C3)ccc2c1 (centres undefined) | n | n | n | n | n | n
O=C(N/N=C/c1ccco1)C1CC1(c1ccccc1)c1ccccc1 (centres undefined) | n | n | 21µM | n | n | n
Cc1ccc(S(=O)(=O)N2CC3(O)CN(C(=O)OC(C)C)N(C(=O)OC(C)C)CC3(OC(=O)NCc3ccccc3F)C2)cc1 (centres undefined) | x | n | n | n | n | x
CC(C)NC(=O)C1C(c2ccccc2)=Nc2ccccc2N1C(=O)c1cc(Cl)cc(Cl)c1 (centres undefined) | x | 16µM | u | 16µM | n | x
CC1CCN(C(=O)COC(=O)c2cc([N+](=O)[O-])ccc2N2CCOCC2)CC1 | n | n | u | n | n | n
NNc1nc2c(-c3ccc(F)cc3)nnn2c2ccccc12 | 23.1µM | n | n | n | n | u
O=C(O)c1nccnc1C(=O)NCc1csc2ccc(Cl)cc12 | n | n | u | n | n | n
COc1cccc(/C=N/NC(=O)c2c(C)nc3ccc(Br)cn23)c1O | n | u | n | u | u | 0.65µM
OC[C@@H]1CN(Cc2ccc(Cl)cc2)C[C@H](n2cnc3c(NC4CCCC4)ncnc32)O1 | x | n | n | n | n | x
CCN(CC)C(=O)CSc1nnc2nnc3cc(OC)ccc3n12 | n | 13µM | u | u | u | u
O=C(/C=C/c1ccccc1)CC(=O)c1ccccc1O | 13µM | n | u | n | n | u
Cc1ccc(S(=O)(=O)/N=C2\C=C(Nc3cccc(C(=O)O)c3)C(=O)c3ccccc32)c(C)c1 | 6.5µM | 10µM | n | 6.5µM | u | u
Cc1nc(Cl)c(C(=O)NCc2ccccc2)c(C)c1Cl | n | n | n | n | n | n
CC1CC(C)CN(CCCNC(=O)c2cc3c(s2)-c2ccccc2OC3)C1 (centres undefined) | u | 18µM | n | 18µM | u | n
COC(=O)c1ccc(N/N=C/c2cc([N+](=O)[O-])cc(OC)c2O)cc1 | n | n | n | n | n | n
C=CCNC(=S)Nc1sc2c(c1C(=O)OCC)CC(C(C)C)OC2 (centres undefined) | 12µM | 6.3µM | u | 7.9µM | n | u
Cn1c(=O)c2c(ncn2CCN(CCO)Cc2ccccc2)n(C)c1=O | n | n | n | n | n | n
COc1ccc(C(C)(O)c2nc(/C=C/c3ccccc3)cs2)cc1 (centres undefined) | x | n | n | u | n | x
O=C(Nc1ccc2c(c1)OCCO2)c1ccccc1Cl | x | n | n | n | n | x
Cc1cc(C)c2c(=O)c3c(oc2c1)C(=O)N(CCO)C3c1cccc(O)c1 (centres undefined) | n | n | n | n | n | n
CC(C)(C)c1ccc(N2C(=O)CSC2c2cccnc2)cc1 (centres undefined) | 2.3µM | n | n | n | n | n
SMILES | MCF10A rerep | HT1080NT lethal | KB-V1 MDR tox | HT1080 IDH1KD tx | KB-3-1 cytotox | SW480 rerep
Cc1cc(Br)ccc1OCCCCN1CCCCC1 | n | 21µM | u | u | n | u
COC(=O)c1ccc(Cn2ccc(=O)[nH]c2=O)cc1 | n | n | u | n | n | n
CN(CC(=O)Nc1sc2c(c1C#N)CCCCC2)Cc1nc2ccccc2c(=O)[nH]1 | u | n | 16µM | n | n | n
COCCn1c(-c2ccc(SC)cc2)nc2c1c(=O)[nH]c(=O)n2CC(C)C | n | n | u | n | n | n
COCCn1c(=O)[nH]c(=O)c2c1nc(-c1ccc(-c3ccc(Cl)cc3[N+](=O)[O-])o1)n2Cc1ccccc1 | 5.2µM | u | 23µM | u | u | u
CC(=O)Nc1cccc(-c2ccnc3c2CC(C)(C(=O)Nc2ccc(Cl)cc2)O3)c1 (centres undefined) | x | 9.2µM | u | 4.1µM | 2.3µM | x
CCOC(=O)c1c(NC(=O)CCN2CCOCC2)sc2c1CC(C)(C)OC2 | u | n | 16.4µM | n | n | n
O=C(CCC1CCCCC1)NNC(=O)c1cnccn1 | u | n | u | n | n | 2.9µM
CCOCCCNC(=O)CN1C(=O)/C(=C/c2ccccc2)Sc2ccccc21 | n | n | 15µM | n | n | n
C=CCn1c(C)c(/C=C/c2cc[n+](C)cc2)c2ccccc21 | u | n | n | u | 2.31µM | 14.6µM
CCOc1ccc(OCc2cccc(C(=O)N3CCCCCC3)c2)cc1 | u | n | u | n | n | n
O=C(Nc1nc2c(s1)CCCC2)c1cccs1 | n | u | u | u | u | n
O=C(C[C@H]1CC[C@@H]2[C@H](COC[C@@H](O)CN2C(=O)C2CC2)O1)NCc1ccccc1Cl | x | n | n | n | n | x
COC(=O)c1c(C)oc2ccc(NS(=O)(=O)c3cc(OC)ccc3OC)cc12 | u | u | 10µM | u | 26µM | n
CCOC(=O)c1nn(-c2cccc(OC)c2)c2nc(Nc3ccccc3)cc(=O)n12 | u | n | n | n | n | 23µM
Oc1cccc(C2c3[nH]c4ccccc4c3CCN2Cc2ccoc2)c1 (centres undefined) | n | n | n | n | n | n
N#CC1(Cc2ccccc2Cl)c2ccccc2C=CN1C(=O)c1ccccc1 (centres undefined) | n | n | 20.6µM | n | u | n
O=C(c1ccc(S(=O)(=O)c2ccc(F)cc2)c([N+](=O)[O-])c1)N1CCCCCC1 | u | n | 8.2µM | u | n | u
COc1ccc(CNC(=O)[C@H](Cc2c[nH]c3ccccc23)NC(=O)[C@@H]2Cc3ccccc3CN2)cc1 | n | n | n | n | n | n
COc1ccc(-c2csc3ncnc(Nc4cccc(OC)c4)c23)cc1 | x | x | n | x | n | x
Cc1cc(N2C(=O)C(O)=C(C(=O)c3cc4ccccc4o3)C2c2ccc([N+](=O)[O-])cc2)no1 (centres undefined) | n | n | n | n | n | n
CC(=O)C(N=Nc1ccccc1)(Sc1nnc(-c2ccccc2)n1-c1ccccc1)C(C)=O | n | n | 11.6µM | n | u | u
Cc1cc(N2C(=O)C3C4C=CC(C4)C3C2=O)ccc1NC(=O)c1cccs1 (centres undefined) | n | n | n | n | n | n
CCOC(=O)c1noc2ncn(CC(=O)Nc3ccc(F)cc3Cl)c(=O)c12 | x | x | n | x | n | x
